IL-2 act: qHTS of IL-2 Activators; IL-2 activation reporter assay, cell-based qHTS; stimulated with anti-CD3/CD4/CD28 beads; in transgenic mouse T cells; activation, % (series mostly up to about 46 µM); 360,000 compounds, 0.065% hits; AID 652025, 2013; in the data active means activation above about 50%; inconclusive means mostly about 30% to 49%; further: 0% is about no effect
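Readout: EGFP and DsRed signals by fluorescent plate cytometry. Unstimulated transgenic mouse T cells received compound 60 min before antibody-bead stimulation, then incubated 18 h at 37 degrees C.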
Nrf2 ARE act: qHTS of Nrf2 Activators; AREc32 ARE-luciferase reporter (MCF7-derived line), luminescence, 24 h; Potency, µM (titrated, usually from 46.1 µM), for the others: top-dose activation, usual class: activators; 410,000 compounds, 0.31% hits; AID 624171, 2012; further: potency means the concentration at half of the fitted maximal effect; % of control where 0% means no effect; nearly all actives have a fitted effect of over 65% in size
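Luminescent ARE reporter assay in AREc32_Fluc cells: overnight plating at 37 deg C, 24 hr compound incubation, Steady-Glo added, 30 min RT before reading.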
BRCA1 expr act: qHTS Assay to Identify Small Molecule Activators of BRCA1 Expression. MCF7-BRCA1-FFLuc reporter, luminescence, 48 h; response scale: scaled: vehicle 0%, 10 µM genistein 100%. Potency, µM (top dose mostly 46.1 µM), inactives show at the highest dose activation, most hits filed as activators. 380,000 compounds, 1.1% hits. AID 624202, 2012; further: potency means the concentration at half of the fitted maximal effect; nearly all actives have a fitted effect of over 80% in size
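Activators of BRCA1 expression were detected as increased firefly luciferase luminescence in engineered MCF7 cells after 48 h compound incubation. Signals were scaled to genistein 10 microM as full activation.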
N370S GC mod: qHTS Assay for Inhibitors and Activators of N370S glucocerebrosidase as a Potential Chaperone Treatment of Gaucher Disease. Potency, µM (top dose mostly 59.4 µM), without a hit: at the highest dose activity change, negative = inhibition, hits mostly inhibitors. N370S GC spleen homogenate, 4MU-glucoside fluorescence. Lysosomal acid glucosylceramidase (Homo sapiens), P04062. 330,000 compounds, 0.092% hits;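 further: potency means the concentration at half of the fitted maximal effect; 0% = full enzyme activity and -100% = no enzyme basal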
Chronic BCR inh: qHTS Assay to Find Inhibitors of Chronic Active B-Cell Receptor Signaling | ABC-DLBCL IkBa-CBG/CBR reporter, luminescence ratio, 4 h | Potency, µM (top dose mostly 46.1 µM), without a hit: at the top dose activity change, negative = inhibition, actives largely listed as inhibitors | 340,000 compounds, 0.05% hits | AID 493014, 2011; active means well fitted inhibition curve with a large enough effect in the signal ratio, with a control signal flat, not every such curve was filed as active; inconclusive means small, poorly fitted or top-dose-only effect, or effect the other way, or a change in a side signal; the % refers to the signal ratio;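 further: potency means the concentration at half of the fitted maximal effect; plate controls were basal doxycycline-induced cells for no effect and cells given 10 µM MG132 for full effect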
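Compounds up to 46 uM were incubated four hours with TMD8 cells whose green CBG68 luciferase is fused to IkappaBalpha; red CBR luminescence normalised the signal, and concentration-effect curves were fitted to fusion, red and ratio data.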
a7 integrin act: qHTS for Activators of Integrin-Mediated Alleviation for Muscular Dystrophy; Potency, µM (titrated, usually from 38.3 µM), inactives show at the top dose activation, most hits filed as activators; 350,000 compounds, 0.064% hits; AID 624291, 2012; alpha7betagal myoblasts, beta-gal FDG fluorescence, 48 h;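 further: potency means the concentration at half of the fitted maximal effect; 100% = response of the positive control SU9516; nearly all actives have a fitted effect of over 60% in size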
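Alpha7betagal+/- myoblasts (passage 13) were plated 16-24 hr, then exposed to compounds (1:260 dilution of DMSO stock) for 48 hours at 37C. After MPER lysis, β-galactosidase reporter activity was read as FDG fluorescence (ex 480/em 540) after 30 minutes.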
Active calls of the source: *; ? = inconclusive; nt = not tested or not shown; [ ] = dose if it differs, or a comment. In the library only some 1.4% were active in any assay of this set; here they are far more common. Unless noted, the call rests on the fitted dose curve; in most records, active means well fitted curve in the direction sought with a large enough effect; inconclusive means small, poorly fitted or top-dose-only effect, or another doubt; inactive means no such curve, though single readings can be large; an effect the other way counts as inactive or inconclusive.

SMILES	IL-2 act	Nrf2 ARE act	BRCA1 expr act	N370S GC mod	Chronic BCR inh	a7 integrin act
O=C(C[n+]1cc(Br)cc(Br)c1)c1ccc2c(c1)CCCC2	nt	nt	0%	nt	nt	nt
COc1cc(/C=C(\C#N)C(=O)Nc2cccc(C(=O)O)c2)ccc1OCc1ccc(F)cc1	0	3%	11µM*	-19%	?	14%
Clc1ccccc1OCc1nnc(-c2ccccc2Br)o1	0	6%	4µM*	?	?	-7%
Cc1ccc(CC(=O)N/N=C/c2ccc3c(c2)OCO3)cc1	-2	3%	8.9µM*	2%	-1%	-11%
CCn1c(SCC(=O)N/N=C/C=C\c2ccco2)nc2ccccc21	-4	3.5µM*	-14%	2%	-17%	-4%
CCOC(=O)c1c(C)[nH]c(C(=O)OC(C(=O)N(C)C)c2ccccc2)c1C (centres undefined)	nt	nt	-6%	nt	nt	nt
CSC1=NSC2=NC(=O)/C(=C/c3coc4ccccc4c3=O)C(=N)N12	-1	26%	-11%	1%	?	15%
O=C(O)c1ccccc1NS(=O)(=O)c1ccc2ccccc2c1	-1	3%	13µM*	?	0%	0%
CN1CC[C@@]2(CCCN(S(=O)(=O)c3ccccc3)C2)C1	nt	nt	nt	14%	nt	nt
c1ccc(OCc2nc(-c3ccccc3)no2)cc1	1	0%	93%	-1%	?	-2%
Cn1cccc1C(=O)OCC(=O)N1CCc2ccccc21	0	5%	10µM*	nt	1%	-29%
O=C(CSc1ccc(Cl)cc1)Nc1ccc(N2CCN(c3ccccc3)CC2)c(F)c1	2	-1%	-6%	-1%	?	-15%
Cc1ccc(NC(=O)c2ccccn2)c(Br)c1	0	8%	3.5µM*	6%	?	18%
O=[N+]([O-])c1cccc(NC(=S)N2CCCC2)c1	-3	0%	4%	0%	-4%	-30%
CCc1ccccc1NC(=O)CC(c1ccc(F)cc1)N1Cc2ccccc2C1=O (centres undefined)	nt	0%	nt	nt	nt	nt
O=C(CCn1cccn1)Nc1ccc(Br)cc1F	nt	3%	nt	nt	nt	nt
CC(C)(C)OC(=O)N(c1cccc2cccnc12)S(=O)(=O)c1ccccc1Br	nt	nt	-2%	nt	nt	nt
COc1cccc2cc(CC(=O)c3ccccc3)c(=O)oc12	0	4%	10µM*	0%	?	58%
COC(=O)CCNC(=O)c1ccc2nc(Cc3ccc(OC)cc3)oc2c1	0	5%	1%	nt	nt	13%
CC(C)NS(=O)(=O)c1ccc2[nH]c3nc(SCC(=O)Nc4ccc(F)c(F)c4)nnc3c2c1	nt	nt	0%	nt	nt	nt
COc1ccc(NS(=O)(=O)c2cccc(C(=O)N3CCC3)c2)cc1	-4	0%	-20%	-21%	-1%	0%
CN(C)CCCNc1nc(-c2ccccc2)nc2ccccc12	-1	22%	-29%	-15%	4%	-44%
Cc1ccc2nsnc2c1NC(=S)NC(=O)c1ccco1	-2	6.3µM*	-51%	-1%	?	-6%
Cc1ccsc1/C=N/NC(=O)c1ccc(-n2cccc2)cc1	3	3%	11µM*	-2%	-28%	1%
O=c1oc2ccccc2nc1/C=C(\O)c1ccc(Br)cc1	-1	?	-52%	6%	?	0%
SMILES	IL-2 act	Nrf2 ARE act	BRCA1 expr act	N370S GC mod	Chronic BCR inh	a7 integrin act
Cc1c(NC(=O)c2ccc(Br)o2)cccc1C(=O)O	0	2%	3.5µM*	1%	?	2%[7.66 µM]
O=C(CSc1nnc(C2CC2)n1C1CC1)c1cccs1	1	0%	0%	nt	?	10µM*
C(=C\c1ccnc2ccccc12)/c1ccc(-[n+]2cc[n+](-c3ccc(/C=C/c4ccnc5ccccc45)cc3)cc2)cc1	nt	nt	-37%	nt	nt	nt
CC(C)OCCCNc1nc(-c2ccccc2)nc2ccccc12	-5	7%	-22%	1.8µM*	?	12%
CCN(Cc1ccncc1)C(=O)c1cc(COc2ccc(C)c(C)c2)on1	-2	0%	2%	-6%	?	0%
COc1ccc(Cc2nnc(SCC(=O)Nc3cc(Cl)ccc3OC)[nH]c2=O)cc1	0	0%	8%	-4%	13%	12%
COC(=O)c1cccc(C23CC4(C2)[C@H](CN(Cc2cccnc2)[C@@H]4c2ccccc2)C3c2ccc(C(F)(F)F)cc2)c1 (some centres undefined)	0	3%	1%	4%	14%	5%
O=[N+]([O-])c1cccc(-c2ccc(SCc3ccccn3)nn2)c1	-3	1%	6.3µM*	-2%	1%	4%
CN1CCN(CC(=O)c2ccccc2F)CC1	-5	0%	-9%	-12%	-1%	-4%
O=c1[nH]ncc(N/N=C\c2ccncc2)c1Cl	1	6%	-29%	-10%	-19%	25%
O=C(NCC(=O)N1CCN(Cc2ccccc2)CC1)c1cccs1	1	-1%	10µM*	nt	0%	-4%
O=C(C1=C[C@H](c2ccc(C(F)(F)F)cc2)C[C@H](OCc2ccc(CO)cc2)O1)N1CCN(Cc2ccc3c(c2)OCO3)CC1	-1	5%	-64%	-29%	0%	-42%
Nc1sccc1C(=O)c1ccc(Cl)cc1	1	6%	6.3µM*	2%	-1%	6%
CCOc1cccc(C2C=C(c3ccc4c(c3)OCO4)NC(c3ccccc3Cl)N2)c1O (centres undefined)	nt	nt	4%	nt	nt	nt
O=C1N[C@@H](Cc2ccccc2)C(=O)N2[C@@H]1C[C@]1(Br)c3ccccc3N(S(=O)(=O)c3ccccc3)[C@H]21	0	3%	5%	nt	nt	-6%
O=C(Cn1nc(Br)nc1Br)c1ccccc1	-4	3%	9%	-4%	3%	5%
Cc1nc(Nc2ccccc2Cl)sc1C(=O)Nc1ccccc1	3	4%	69%	?	10%	17%
CCCCOc1ccc(C(=O)Nc2cccc(C)n2)cc1	0	0%	2.8µM*	-7%	?	-10%
CN(C)/C=C(\C#N)C(=O)Nc1ccc(F)c(Cl)c1	-1	7%	7.9µM*	-1%	1%	20%
O=C(Cc1cccs1)Nc1ccc(-c2nc3ccccc3[nH]2)cc1	0	10%	5.6µM*	-3%	?	-14%
CC(C)n1cnc2cc(NCc3ccco3)ccc21	0	5%	10µM*	1%	?	0%[7.66 µM]
CC1CC1c1ccc(/C=C(\C#N)C(=O)Nc2ccccc2Cl)o1 (centres undefined)	0	13µM*	55%	6%	-11%	9%

Bioassay records (PubChem)
